Consider eight compounds from PubChem BioAssay (EPA / NIEHS).

Activity calls are given as the source filed them. Rule for the calls, unless noted: active = hit-call score of the fitted dose curve at least 0.9, where 1 is the maximum; inactive = score below 0.9.

Read-out in test [1]: Macrophage colony-stimulating factor (MCSF), CSF1 (gene 1435)
In words: BSK_LPS_MCSF: BioMAP Diversity Plus: LPS Assay for Macrophage colony-stimulating factor (MCSF) Biomarker Activity (AID 2283083). The following applies: primary human HUVEC with PBMC; actives raise or lower the signal. Summed up:
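HUVEC–PBMC co-culture, M-CSF measured by ELISA 24 h after chemical dosing. Fitted in both directions relative to DMSO as negative control; overt cytotoxicity assessed by SRB total-protein staining in parallel cultures.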

Read-out in test [2]: Tissue Factor, F3 (gene 2152)
In words: BSK_LPS_TissueFactor: BioMAP Diversity Plus: LPS Assay for Tissue Factor Biomarker Activity (AID 2283084). The following applies: primary human HUVEC with PBMC; actives raise or lower the signal. The essentials: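 Human umbilical vein endothelial cells co-cultured with PBMC were dosed with compound. Cell-surface CD142 was measured by ELISA 24 h later. Activity was fitted bidirectionally against DMSO, with SRB total-protein staining in parallel cultures for cytotoxicity.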

Read-out in test [3]: Tumor necrosis factor (Homo sapiens) (UniProt P01375)
Kind of test: BSK_LPS_TNFa: BioMAP Diversity Plus: LPS Assay for Tumour Necrosis Factor alpha (TNFa) Biomarker Activity (AID 2283085). Conditions: primary human HUVEC with PBMC; actives raise or lower the signal. Summed up:
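Human umbilical vein endothelial cells co-cultured with PBMC and stimulated with LPS. TNFa was measured by ELISA 24 h after chemical dosing, fitted bidirectionally relative to DMSO.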

Read-out in test [4]: Vascular cell adhesion molecule 1 (VCAM1), VCAM1 (gene 7412)
Kind of test: BSK_LPS_VCAM1: BioMAP Diversity Plus: LPS Assay for Vascular cell adhesion molecule 1 (VCAM1) Biomarker Activity (AID 2283086). The following applies: primary human HUVEC with PBMC; actives raise or lower the signal. The essentials:
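Human umbilical vein endothelial cells co-cultured with PBMC and stimulated with LPS; VCAM-1 measured by ELISA 24 h after dosing. Bidirectional curve fitting against DMSO baseline; cytotoxicity tracked in parallel by SRB total-protein staining.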

Read-out in a further test: CD38, CD38 (gene 952)
Kind of test: BSK_SAg_CD38: BioMAP Diversity Plus: SAg Assay for CD38 Biomarker Activity (AID 2283087). Conditions: primary human HUVEC with PBMC; actives raise or lower the signal. Summed up:
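Human HUVEC plus PBMC co-culture stimulated with superantigen; CD38 measured by ELISA 24 h after chemical dosing. Fluorescence read-out, bidirectional fit against DMSO; cytotoxicity tracked in parallel by SRB and Alamar Blue.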

Read-out in a further test: CD40, CD40 (gene 958)
Kind of test: BSK_SAg_CD40: BioMAP Diversity Plus: SAg Assay for CD40 Biomarker Activity (AID 2283088). The following applies: primary human HUVEC with PBMC; actives raise or lower the signal. The essentials:
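HUVEC plus PBMC co-culture, superantigen-activated, with CD40 read by ELISA 24 h after dosing. Curves fitted in both directions against DMSO. Overt cytotoxicity checked by parallel SRB total-protein staining.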

Read-out in another test: CD69, CD69 (gene 969)
In words: BSK_SAg_CD69: BioMAP Diversity Plus: SAg Assay for CD69 Biomarker Activity (AID 2283089).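 For AC50: cell surface CD69 protein quantified by ELISA with fluorescence detection.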 The following applies: primary human HUVEC with PBMC; actives raise or lower the signal. The essentials:
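Endothelial/PBMC co-culture; chemical added; 24 h incubation; CD69 ELISA with fluorescence detection; bidirectional fit vs DMSO.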

Read-out in test [5]: Monocyte Chemoattractant Protein-1 (MCP1), CCL2 (gene 6347)
Kind of test: BSK_SAg_MCP1: BioMAP Diversity Plus: SAg Assay for Monocyte Chemoattractant Protein-1 (MCP1) Biomarker Activity (AID 2283090). The following applies: primary human HUVEC with PBMC; actives raise or lower the signal. The essentials:
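MCP-1 levels in the endothelial–PBMC SAg co-culture were quantified by ELISA at 24 h post-dosing; both increases and decreases versus DMSO scored. Cytotoxicity monitored by SRB total protein in parallel cultures.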

Read-out in test [6]: E-selectin (Homo sapiens) (UniProt P16581)
Kind of test: BSK_SAg_Eselectin: BioMAP Diversity Plus: SAg Assay for Eselectin Biomarker Activity (AID 2283091). The following applies: primary human HUVEC with PBMC; actives raise or lower the signal. The essentials: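 Human umbilical vein endothelial cells co-cultured with peripheral blood mononuclear cells, SAg system. E-selectin is measured by ELISA 24 h after dosing and fitted bidirectionally against DMSO. Cytotoxicity is checked by SRB staining of parallel cultures.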

Read-out in test [7]: Monokine induced gamma interferon (MIG), CXCL9 (gene 4283)
In words: BSK_SAg_MIG: BioMAP Diversity Plus: SAg Assay for Monokine induced gamma interferon (MIG) Biomarker Activity (AID 2283092). The following applies: primary human HUVEC with PBMC; actives raise or lower the signal. Summed up:
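Measures CXCL9 protein by ELISA in a human vascular primary-cell co-culture (umbilical vein endothelium with PBMC) 24 h after chemical addition. Activity is scored up or down from the DMSO control.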

Test [8] can be described thus: BSK_SAg_PBMCCytotoxicity: PBMC Cytotoxicity Assessment in the BioMAP Diversity Plus: SAg Assay (AID 2283093).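 For AC50: PBMC superantigen activated with SEB plus TSST-1 one hour after compound addition.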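 Note: PBMC viability measured as Alamar Blue reduction fluorescence at 546/580 nm; fitted both ways against DMSO so a hit may be loss or gain of signal.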 Conditions: primary human HUVEC with PBMC. Summed up: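 Human umbilical vein endothelial cells co-cultured with PBMC; PBMC (75,000/well) pre-treated with compound 1 h, then activated with SEB and TSST-1 (20 ng/mL final each) for 90 h. Alamar Blue added 6 h, fluorescence 546/580 nm; bidirectional fit versus DMSO.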

Read-out in test [9]: Interleukin-8 (IL8), CXCL8 (gene 3576)
Kind of test: BSK_SAg_IL8: BioMAP Diversity Plus: SAg Assay for Interleukin-8 (IL8) Biomarker Activity (AID 2283094). The following applies: primary human HUVEC with PBMC; actives raise or lower the signal. The essentials: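 Human umbilical vein endothelial cells co-cultured with PBMC, stimulated with superantigen; IL-8 measured by ELISA 24 h after chemical dosing. Bidirectional fitting versus DMSO; SRB staining in parallel cultures tracks cytotoxicity.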

Test [10] is described as follows: BSK_SAg_Proliferation: Cell Proliferation Assessment in the BioMAP Diversity Plus: SAg Assay (AID 2283095). The following applies: primary human HUVEC with PBMC. Summed up:
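Human umbilical vein endothelial cells co-cultured with PBMC; sulforhodamine B total-protein staining (0.1% SRB after 10% TCA fixation, absorbance 560 nm) at 96 h in sub-confluent culture. Fitted bidirectionally against DMSO.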

Test [11] can be described thus: BSK_SAg_SRB: Viability Assessment in the BioMAP Diversity Plus: SAg Assay (AID 2283096).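 Note: cells read one day after compound addition; hits may be either gain or loss of signal compared with DMSO.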 The following applies: primary human HUVEC with PBMC. The essentials:
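Endothelial/PBMC primary human co-culture; compound 24 h; fix 10% TCA, stain 0.1% SRB, A560; protein content as cytotoxicity proxy; bidirectional curve fit, DMSO = baseline.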

Test [12] concerns the target human CYP2D6, CYP2D6 (gene 1565) (UniProt P10635). Kind of test: NVS_ADME_hCYP2D6: NovaScreen (NVS) CYP450-related Enzyme Activity (ADME) Assay for human CYP2D6 (AID 2283107; active = hit-call score of the fitted dose curve at least 0.9, where 1 is the maximum). The essentials: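 Cell-free assay using recombinant human CYP2D6 expressed in insect cells, with a fluorogenic substrate read after 1 h. Primary screen in duplicate at 10 uM; actives followed up in concentration series. Loss of signal fitted relative to acetonitrile.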

E-selectin (Homo sapiens), sequence (P16581 whole entry, looked up): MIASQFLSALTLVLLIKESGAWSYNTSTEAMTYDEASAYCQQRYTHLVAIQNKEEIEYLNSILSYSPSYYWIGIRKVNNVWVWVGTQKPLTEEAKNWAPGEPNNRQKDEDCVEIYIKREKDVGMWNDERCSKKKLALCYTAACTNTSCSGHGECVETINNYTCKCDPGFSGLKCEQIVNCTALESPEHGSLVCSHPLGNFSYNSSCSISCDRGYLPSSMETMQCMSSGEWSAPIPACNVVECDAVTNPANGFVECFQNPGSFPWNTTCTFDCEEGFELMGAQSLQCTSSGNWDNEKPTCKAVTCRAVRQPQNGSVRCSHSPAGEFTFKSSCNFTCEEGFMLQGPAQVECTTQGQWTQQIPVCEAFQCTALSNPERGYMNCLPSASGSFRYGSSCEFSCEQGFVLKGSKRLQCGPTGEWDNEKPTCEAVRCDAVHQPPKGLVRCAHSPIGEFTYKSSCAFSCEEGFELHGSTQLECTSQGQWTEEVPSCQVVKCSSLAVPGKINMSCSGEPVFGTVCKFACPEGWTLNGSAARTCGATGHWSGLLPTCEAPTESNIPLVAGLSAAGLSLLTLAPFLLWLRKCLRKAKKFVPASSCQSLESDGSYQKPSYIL
Tumor necrosis factor (Homo sapiens), sequence (P01375 whole entry, looked up): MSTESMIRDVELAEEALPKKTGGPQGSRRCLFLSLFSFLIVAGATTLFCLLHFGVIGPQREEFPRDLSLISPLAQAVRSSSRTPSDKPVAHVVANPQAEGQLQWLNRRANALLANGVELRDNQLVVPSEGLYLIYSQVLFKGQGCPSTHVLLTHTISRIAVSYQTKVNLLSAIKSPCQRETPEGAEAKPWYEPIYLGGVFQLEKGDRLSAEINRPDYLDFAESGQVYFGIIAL
human CYP2D6, CYP2D6 (gene 1565), sequence (P10635 whole entry, looked up): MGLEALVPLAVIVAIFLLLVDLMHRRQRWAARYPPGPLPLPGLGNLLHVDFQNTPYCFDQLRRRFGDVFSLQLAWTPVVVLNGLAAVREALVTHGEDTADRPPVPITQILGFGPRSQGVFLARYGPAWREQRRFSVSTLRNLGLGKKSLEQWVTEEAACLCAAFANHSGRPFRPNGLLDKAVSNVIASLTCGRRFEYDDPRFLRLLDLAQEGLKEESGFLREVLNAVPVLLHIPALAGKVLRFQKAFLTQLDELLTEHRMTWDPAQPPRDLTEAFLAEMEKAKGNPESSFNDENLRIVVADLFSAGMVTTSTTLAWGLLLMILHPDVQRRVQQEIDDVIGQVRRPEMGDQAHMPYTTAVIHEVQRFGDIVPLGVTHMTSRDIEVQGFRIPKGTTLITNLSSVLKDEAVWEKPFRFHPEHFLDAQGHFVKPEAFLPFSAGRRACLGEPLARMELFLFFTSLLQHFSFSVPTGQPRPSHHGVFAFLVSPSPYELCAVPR

For `CCNc1ccccc1`, the outcome was “inactive” in [1]; “inactive” in test [2]; “inactive” in [3]; “inactive” in [4]; “inactive” with CD38, CD38 (gene 952); “inactive” with CD40, CD40 (gene 958). Moreover, the outcome was “inactive” with CD69, CD69 (gene 969); “inactive” in test [5]; “inactive” in test [6]; “inactive” in [7]; “inactive” in test [8]; “inactive” in test [9]. The result in test [10] and in test [11] was inactive.

For `CC1(C)C(=O)N(Br)C(=O)N1Br`, the outcome in test [1] is “inactive”; in [2] it was “inactive”; in test [3] it was “inactive”; in test [4], “inactive”; with CD38, CD38 (gene 952), “inactive”; with CD40, CD40 (gene 958), “inactive”. In addition, the outcome was “inactive” in the test with CD69, CD69 (gene 969); “inactive” in [5]; “inactive” in test [6]; “inactive” in test [7]; “inactive” in test [8]; “inactive” in test [9]. In addition, the outcome in [10] and in test [11] was inactive.

Turning to `COc1cccc(-c2ccc(/C=C\CN3CCCCCC3)cc2Cl)c1`, the outcome in [1], in [2], in test [3], in test [5] and in test [10] was inactive. In addition, the AC50 in test [4] was 26 µM (active); with CD38, CD38 (gene 952), 29.1 µM (active); with CD40, CD40 (gene 958), 27.3 µM (active); with CD69, CD69 (gene 969) it was 30.4 µM (active); in [6], 29.8 µM (active); in test [7], 25.8 µM (active). Further, the AC50 was 25 µM (active) in test [9] and 27.2 µM (active) in test [11].

Consider `Cc1ccc(N)cc1O`, for which the outcome is “inactive” in test [1]; “inactive” in test [2]; “inactive” in test [3]; “inactive” in test [4]; “inactive” in the test with CD38, CD38 (gene 952); “inactive” with CD40, CD40 (gene 958). In addition, the outcome with CD69, CD69 (gene 969) is “inactive”; in test [5], “inactive”; in [7] it was “inactive”; in test [9], “inactive”; in test [11], “inactive”. Besides, the AC50 in [6] was 6.15 µM (active); in test [8], 9.99 µM (active); in [10], 8.98 µM (active); in test [12], 3.9 µM (active).

Take `CNCc1ccc(NC(=O)c2c[nH]c3c2C(=O)CCC3)cc1`: the outcome in test [1] is “inactive”; in [2], “inactive”; in test [3] it was “inactive”; in test [4], “inactive”; in the test with CD38, CD38 (gene 952) it was “inactive”; with CD40, CD40 (gene 958), “inactive”. In addition, the outcome was “inactive” with CD69, CD69 (gene 969); “inactive” in test [5]; “inactive” in [6]; “inactive” in test [7]; “inactive” in [8]; “inactive” in [9]. In addition, the outcome in test [10] and in test [11] was inactive.

As to `O=C(O)c1cccc(Oc2ccccc2)c1`, the outcome in [1] is “inactive”; in [2] it was “inactive”; in test [3], “inactive”; in test [4], “inactive”; in the test with CD38, CD38 (gene 952), “inactive”; with CD40, CD40 (gene 958), “inactive”. Further, the outcome with CD69, CD69 (gene 969) is “inactive”; in test [5], “inactive”; in [6] it was “inactive”; in [7], “inactive”; in [8], “inactive”; in test [9], “inactive”. Moreover, the result in test [10] and in test [11] was inactive.

For the compound `CC[C@H]1CC[C@H](NCc2cc3c(cc2OC)[C@H]2C[C@H]2C(=O)N3C)[C@H](c2ccccc2)N1`, the outcome in test [1] is “inactive”; in test [2], “inactive”; in test [3] it was “inactive”; in test [4], “inactive”; with CD38, CD38 (gene 952), “inactive”; with CD40, CD40 (gene 958) it was “inactive”. The outcome with CD69, CD69 (gene 969) was “inactive”; in test [5], “inactive”; in [6], “inactive”; in [7] it was “inactive”; in [8], “inactive”; in [9] it was “inactive”. Besides, the result in [10] and in test [11] was inactive.

On to `C1=CCCC=CCCC=CCC1`, for which the outcome in test [1] is “inactive”; in test [2] it was “inactive”; in test [3] it was “inactive”; in [4], “inactive”; in the test with CD38, CD38 (gene 952), “inactive”; with CD40, CD40 (gene 958), “inactive”. For the same compound, the outcome with CD69, CD69 (gene 969) is “inactive”; in test [5] it was “inactive”; in test [6] it was “inactive”; in test [7] it was “inactive”; in [8] it was “inactive”; in test [9] it was “inactive”. For the same compound, the outcome in test [10] and in test [11] was inactive.
